From PubChem BioAssay
tim10-1 inh = tim10-1 yeast growth inhibition; S. cerevisiae tim10-1 ts strain growth, BacTiter-Glo, 24 h; inhibition, % at 20 µM; 330,000 tested, 2.2% active; AID 463190;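 active = inhibition of at least 40%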;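 also: mutant grown at 25 °C; 0% = DMSO wells with yeast and 100% = wells holding no yeast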
NLRP3 yeast inh = inhibitors of NALP3 inflammasome in yeast. Yeast reconstituted NLRP3/ASC/caspase-1, beta-gal luminescence, 24 h. inhibition, % at 10 µM. 330,000 tested, 0.39% active. AID 2825;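 active = inhibition of 50% or more; inactive = inhibition below 50%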;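 also: plate controls were induced DMSO wells for no effect and uninduced yeast grown without galactose for full effect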
TIM10 inh = inhibits growth of TIM10 yeast strain. 330,000 tested, 1.4% active. S. cerevisiae TIM10 strain growth, BacTiter-Glo luminescence, 24 h. inhibition, % at 10 µM;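 active = inhibition of 40% or more at the single tested concentration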;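 also: wild-type TIM10 isogenic control strain grown at permissive 25 °C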
tim23-1 inh = growth inhibitors of tim23-1 mutant yeast; S. cerevisiae tim23-1 growth, BacTiter-Glo luminescence, 24 h; AID 463212; inhibition, % at 20 µM; 330,000 tested, 1.3% active;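 active = growth inhibition of the mutant yeast at or above 50%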;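 also: temperature-sensitive mutant grown at 25 °C; plate controls were DMSO-treated mutant yeast for no effect and medium wells lacking yeast for full effect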
NALP1 yeast inh = NALP1 inhibition | S. cerevisiae NALP1/ASC/caspase-1 growth, X-gal OD620, 72 h | inhibition, % at 10 µM | 280,000 tested, 0.61% active; in the data active = inhibition mostly above about 24%, no sharp cut-off; inactive = mostly below about 32%
SKKanGAS inh = SKKanGAS growth inhibition; S. pyogenes SKKanGAS, kanamycin growth, BacTiter-Glo, 6 h; inhibition, % at 7.5 µM; 300,000 tested, 1.3% active;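 active = mean replicate score, as percent of positive control median, at least 50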;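 also: strain carries kanamycin resistance gene driven by streptokinase promoter and grows in 40 µg/ml kanamycin; loss of luminescence reflects streptokinase promoter inhibition or plain growth inhibition; 0% = median of DMSO wells and 100% = positive control at its reference dose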
* hit, by the source's call; . = not tested or not shown. Compounds with a hit are over-represented: about 4.9% of the library has one in this group of screens.

SMILES	tim10-1 inh	NLRP3 yeast inh	TIM10 inh	tim23-1 inh	NALP1 yeast inh	SKKanGAS inh
CCCCNC(=O)COn1nnc2ccc(S(=O)(=O)N3CCOCC3)cc21	3	8	7	-8	.	-2
Cc1ccc(S(=O)(=O)N2CCN(S(=O)(=O)N3CCOCC3)CC2)cc1C	5	16	-19	-21	8	4
CCn1c(SCc2ccc(F)cc2)nc2ccccc2c1=O	0	-10	-26	4	14	51*
Cc1ccc(C(=O)N2CCOCC2)cc1S(=O)(=O)N1CCOCC1	6	10	-8	-3	7	51*
CC(C)(C)NC(=O)C1CCN(S(=O)(=O)c2cccc(C(F)(F)F)c2)CC1	20	2	-2	16	8	-1
CCOc1c2ccccc2nn1CCO	7	10	2	16	.	.
O=C(Nc1ccc(N2CCN(C(=O)c3ccco3)CC2)cc1)c1ccc2c(c1)OCO2	11	2	13	10	-10	-9
CN1CCN(C(c2ccccc2)c2ccc(Cl)cc2)CC1 (stereo unspecified)	37	30	26	4	.	.
COCCNS(=O)(=O)c1cccn1-c1ncc(C(F)(F)F)cc1Cl	10	-9	-7	5	40*	3
Cc1ccc(-c2nn(-c3ccccc3)cc2/C=N/n2c(-c3cccs3)n[nH]c2=S)cc1	15	20	20	24	.	55*
Cc1ccc(-c2ccc(CCC(=O)O)n2-c2cccc(C(=O)O)c2)cc1	-1	1	4	-1	5	2
CCOC(=O)c1c(NC(=O)CSc2nccn2C)sc(C(=O)NC)c1C	1	14	0	14	.	-2
CCCCOc1ccc(/C=N/NC(=S)Nc2cccc(C)c2C)cc1	36	37	16	1	-13	7
Cc1cc(Cl)ccc1OCCCC(=O)NNC(=O)c1ccccc1O	11	30	-7	-3	.	101*
COc1ccc(CNCC(O)(c2ccc(Cl)cc2)c2ccc(Cl)cc2)cc1	-3	40	16	28	25	59*
C=C(C)COc1ccc(-c2nc(N)ncc2-c2ccc(Br)cc2)c(O)c1	-40	10	26	23	-1	96*
Cc1nnc(SCC2=C(C(=O)O)N3C(=O)C(NC(=O)Cn4ncc(Cl)c4C)C3SC2)s1 (stereo unspecified)	3	10	4	3	8	106*
COc1ccc(C(=O)Nc2ccccc2-c2nnn(CC(=O)Nc3ccc4c(c3)OCCO4)n2)cc1	4	-3	-30	-27	33	66*
COc1cc2c(C#N)c(N3CCN(c4ccccc4OC)CC3)nc(N)c2c(N)n1	25	11	33	37	39	72*
Cc1cc(NC(=O)/C=C/c2ccccc2Cl)n(-c2nc3ccccc3[nH]2)n1	13	3	15	1	.	81*
Nc1c2c(nc3ccc(Br)cc13)N(Cc1ccccc1)CC2	22	16	25	24	56*	2
CCn1c(CNC(=O)c2ccccc2F)nnc1SCC(=O)Nc1nncs1	-5	16	2	-4	26	2
COc1ccc(NS(=O)(=O)c2cccc(C(=O)NNC(=O)c3cncc(Br)c3)c2)cc1	7	-1	1	3	.	3
O/N=C1/C2C3C(Br)C4C5CC(C1C53)C24 (stereo unspecified)	7	3	5	-11	28	-2
CC(C)(C)c1ccc(C(=O)N/C(=C\c2cccc([N+](=O)[O-])c2)C(=O)Nc2cccc(C(=O)O)c2)cc1	1	15	2	-1	.	7
SMILES	tim10-1 inh	NLRP3 yeast inh	TIM10 inh	tim23-1 inh	NALP1 yeast inh	SKKanGAS inh
CN(C1=C(NC(=O)c2ccccc2)C(=O)c2ccccc2C1=O)C1CCS(=O)(=O)C1 (stereo unspecified)	14	-13	14	14	43*	35
O=[N+]([O-])c1ccc(N/N=C/c2c[nH]c3ccccc23)c(S(=O)(=O)Nc2ccc(Cl)cc2)c1	20	28	7	12	7	77*
O=C(Nc1nnc(SCCC2OCCO2)s1)C1CC(=O)N(c2ccccc2)C1 (stereo unspecified)	3	0	0	-3	4	27
Cc1ccc(NC(=S)NNC(=O)c2ccc(N3CCOCC3)c([N+](=O)[O-])c2)cc1Cl	-5	19	28	14	0	22
N#CC(C#N)=NNc1ccc([N+](=O)[O-])cc1	-2	36	38	20	.	86*
CCCCN(CCCC)C1=Nc2ccccc2N/C1=C(/C#N)C(=O)OCC	16	25	15	25	-5	72*
CC1CCCN(C(=S)SCC(=O)O)C1 (stereo unspecified)	7	13	-1	8	36	2
O=C(/C=C/Nc1ccccc1F)c1cccs1	11	25	29	32	57*	7
CCOC(=O)/C(C#N)=C1\Nc2ccccc2N=C1N(CC(C)C)CC(C)C	21	6	24	34	15	35
COc1ccc2nc(Nc3nc4cc5c(cc4s3)OCO5)sc2c1	11	17	14	35	3	84*
CCCCn1c(O)c(/C=C2\C=NN=C2c2ccccc2)sc1=S	38	-1	9	29	29	11
Cc1ccc(-c2nn3c(C)nnc3c3ccccc23)cc1S(=O)(=O)NCCO	2	4	1	15	4	7
O=c1[nH]c(=O)n(-c2cc(Br)c(O)c(Br)c2)cc1Br	-8	14	-7	-13	4	1
Cc1cc(C)c(S(=O)(=O)Nc2cc(SCC(=O)O)c(O)c3ccccc23)cc1C	.	.	.	.	49*	7
O=[N+]([O-])c1cc(Cl)c(O)c2ncccc12	-16	22	-7	-13	19	51*
O=C(CN1CCN(C/C=C/c2ccccc2)CC1)Nc1cc([N+](=O)[O-])ccc1Cl	-10	6	7	10	14	-1
COc1ccc(C)cc1NC(=O)NC1CCCc2ccccc21 (stereo unspecified)	-1	15	8	-4	10	51*
CC1CCC2(CC1)NC(=O)N(CC(=O)NC(C)c1ccc(F)c(F)c1)C2=O (stereo unspecified)	-3	24	-4	-5	.	.
COC(=O)c1ccc(CS(=O)(=O)c2ccc(C)cc2)o1	6	8	6	3	-10	-2
Cn1nnnc1SCC1=C(C(=O)O)N2C(=O)[C@@H](NC(=O)[C@H](O)c3ccccc3)[C@H]2SC1	12	-1	10	-7	15	-2
CN(/N=C/c1cc(Br)cc(Br)c1O)c1cccc(C(F)(F)F)n1	20	28	18	17	-16	70*
COc1ccc(S(=O)(=O)NCC(=O)Nc2ccc3c(c2)OCCO3)cc1OC	13	19	-3	9	-11	-1
CC[C@H]1OC(=O)[C@H](C)[C@@H](O[C@H]2C[C@@](C)(OC)[C@@H](O)[C@H](C)O2)[C@H](C)[C@@H](O[C@@H]2O[C@H](C)C[C@H](N(C)C)[C@H]2O)[C@](C)(O)C[C@@H](C)C(=O)[C@H](C)[C@@H](O)[C@]1(C)O	.	.	.	.	4	102*
O=C(COC(=O)/C=C/c1cccc(Br)c1)NC1CCCCC1	5	13	-2	4	.	.
Cc1ccc(C(=O)N2CCN(c3ccc(NC(=O)Cc4ccccc4)cc3)CC2)cc1	11	17	13	16	12	3
CCOc1cc(N2CCOCC2)c(OCC)cc1NC(=O)c1cc(S(=O)(=O)N2CCOCC2)ccc1C	-6	-10	7	4	.	.
